Laboratory results from PubChem BioAssay (NCATS).
Where “and” joins values, the source holds several entries; their conditions need not be identical. Equal values may be shown once. Records with an inconclusive call do not appear. Where a call stands in place of a potency, no number is given. Values without a mark were called inactive. Calls of active or inactive are those of the source. Calls come from the whole dose curve; as a rule, active = well fitted curve in the direction sought with a large enough effect; inconclusive = small, poorly fitted or top-dose-only effect, or another doubt; inactive = no such curve, though single readings can be large; an effect the other way counts as inactive or inconclusive.

How the values were obtained:
[1] = molecular target: Cellular tumor antigen p53 (Homo sapiens) (UniProt P04637); assay: Primary qHTS for small molecule compounds that upregulate eGFP-tagged delta133p53alpha (in N-terminal) cells. (AID 2060322); conditions: NCI-H358 eGFP-delta133p53alpha fluorescence, 24 h; activation: active compounds read high; note: nearly all actives have a fitted effect of over 75% in size; note: potency is the fitted concentration of half-maximal effect; for activation: series mostly up to about 56 µM
Method in brief: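 NCI-H358 cells pre-induced 24 h with 10 ng/ml doxycycline to express N-terminal eGFP-delta133p53alpha, then dosed 24 h at 37C without doxycycline; fixed, Hoechst-stained, GFP intensity by laser scanning cytometry, normalized to DMSO (0%) and 57.5 uM 5-azacytidine (100%).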

[2] = molecular target: Aldehyde dehydrogenase, mitochondrial (Homo sapiens) (UniProt P05091); assay: qHTS for Inhibitors of the Aldehyde Dehydrogenase Family (ALDH2) Primary screen (AID 2061308); note: nearly all actives have a fitted effect of over 55% in size
[3] = molecular target: Retinaldehyde dehydrogenase 3 (Homo sapiens) (UniProt P47895); assay: qHTS for Inhibitors of the Aldehyde Dehydrogenase Family (ALDH1A3) Validation screen (AID 2061312); note: nearly all actives have a fitted effect of over 45% in size
[4] = molecular target: Retinaldehyde dehydrogenase 3 (Homo sapiens) (UniProt P47895); assay: qHTS for Inhibitors of the Aldehyde Dehydrogenase Family (ALDH1A3) Primary screen (AID 2061315)
[5] = molecular target: Retinaldehyde dehydrogenase 3 (Homo sapiens) (UniProt P47895); assay: qHTS for Inhibitors of the Aldehyde Dehydrogenase Family (ALDH1A3) Confirmatory screens (AID 2061311); note: nearly all actives have a fitted effect of over 60% in size
[6] = BET inhibitor-based combinations targeting novel dependencies in MECOM-rearranged (r) AML: SET-2 cell line (AID 2202231); conditions: SET-2 AML cells viability, CellTiter-Glo luminescence, 48 h; viability: active compounds read low, concentration not given here; note: nearly all actives have a fitted effect of over 35% in size; note: potency is the fitted concentration of half-maximal effect
Method in brief: (§1)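 Readout: CellTiter-Glo luminescence. Exposure: 48 h, 11 concentrations, 500 cells/well. Metric: AUC and within-line Z-AUC after DMSO/empty-well normalization.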

[7] = BET inhibitor-based combinations targeting novel dependencies in MECOM-rearranged (r) AML: HNT-34 cell line (AID 2202234); note: nearly all actives have a fitted effect of over 35% in size; note: potency is the fitted concentration of half-maximal effect
Method in brief: (§2)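 Seeding density was 500 cells/well, and drug exposure lasted 48 hr under standard culture conditions. Read-out used CellTiter-Glo reagent with a 15 min room-temperature incubation before luminescence measurement; AUC and Z-AUC summarize the normalized responses.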

[8] = BET inhibitor-based combinations targeting novel dependencies in MECOM-rearranged (r) AML: AML-194 cell line (AID 2202237; note: nearly all actives have a fitted effect of over 40% in size; note: potency is the fitted concentration of half-maximal effect)
Method in brief: as §1

[9] = BET inhibitor-based combinations targeting novel dependencies in MECOM-rearranged (r) AML: OCI-AML3 cell line (AID 2202232); conditions: Potency: OCI-AML3 viability; note: nearly all actives have a fitted effect of over 35% in size; note: potency is the fitted concentration of half-maximal effect
Method in brief: as §1

[10] = BET inhibitor-based combinations targeting novel dependencies in MECOM-rearranged (r) AML: MV-4-11 cell line (AID 2202233); note: nearly all actives have a fitted effect of over 45% in size; note: potency is the fitted concentration of half-maximal effect
Method in brief: as §2

[11] = BET inhibitor-based combinations targeting novel dependencies in MECOM-rearranged (r) AML: UCSD-AML1 cell line (AID 2202235); note: nearly all actives have a fitted effect of over 40% in size; note: potency is the fitted concentration of half-maximal effect
Method in brief: as §2

[12] = BET inhibitor-based combinations targeting novel dependencies in MECOM-rearranged (r) AML: AML-191 cell line (AID 2202236; note: potency is the fitted concentration of half-maximal effect; nearly all actives have a fitted effect of over 35% in size)
Method in brief: as §1

Cellular tumor antigen p53 (Homo sapiens), sequence (P04637 whole entry, looked up): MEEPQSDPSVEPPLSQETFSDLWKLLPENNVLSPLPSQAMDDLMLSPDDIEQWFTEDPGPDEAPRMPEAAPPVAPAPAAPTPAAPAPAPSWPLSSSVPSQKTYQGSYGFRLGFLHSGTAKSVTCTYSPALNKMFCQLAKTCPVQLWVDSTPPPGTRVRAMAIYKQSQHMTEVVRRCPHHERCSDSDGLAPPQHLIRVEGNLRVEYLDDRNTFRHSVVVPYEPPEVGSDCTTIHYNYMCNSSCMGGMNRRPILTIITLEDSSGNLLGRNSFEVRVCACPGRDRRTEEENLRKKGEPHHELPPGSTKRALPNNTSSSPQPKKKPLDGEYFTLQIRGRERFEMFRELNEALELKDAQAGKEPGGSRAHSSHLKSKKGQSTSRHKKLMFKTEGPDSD

For `CNC(=O)N1N=C(c2ccc(N)cc2)c2cc3c(cc2CC1C)OCO3` (stereo unspecified), the activation [1] was 34.7%, the Potency [2] was “inactive” and the Potency [3] was “inactive”. The Potency [4] was “inactive”.

For `CCc1c(C(=O)C(N)=O)c2c(OCC(=O)OC)cccc2n1Cc1ccccc1`, the activation [1] was -15.3%, the Potency [2] was “inactive” and the Potency [3] was “inactive”. For the same compound, the Potency [4] was “inactive”.

For `C/C=C(/C)C1C=CC2CC(C)CC(C)C2C1/C(O)=C1\C(=O)NC(CC(C)(O)C(=O)O)C1=O` (stereo unspecified), the activation [1] was -26%, the Potency [2] was “inactive” and the Potency [5] was “inactive”. For the same compound, the Potency [4] was “inactive”.

For `Cn1ncnc1COc1nn2c(-c3c(F)cccc3F)nnc2cc1C1CCC1`, the activation [1] was -7.16%, the Potency [2] was “inactive” and the Potency [3] was “inactive”. The Potency [4] was “inactive”.

For `CCOc1ccccc1-n1c(C(C)N2CCN(C(=O)COc3ccc(Cl)cc3)CC2)nc2ccccc2c1=O` (stereo unspecified), the activation [1] was 0.955%, the Potency [2] was “inactive” and the Potency [3] was “inactive”. The Potency [4] was “inactive”, the Potency [6] was 1320 nM (active) and the Potency [7] was 3320 nM (active). For the same compound, the Potency [8] was 4680 nM (active).

With `CN(C(=O)C(c1ccccc1)c1ccccc1)[C@H](CN1CC[C@H](O)C1)c1ccccc1` the activation [1] was 14.8%, the Potency [2] was “inactive” and the Potency [3] was “inactive”. The Potency [4] was “inactive”.

For `O=c1[nH]c2ccc(Cl)cc2c(N[C@@H]2CN3CCC2CC3)c1-c1nc2ccccc2[nH]1`, the Potency [1] was 17.2 µM (active) and 2.69 µM (active), the Potency [2] was “inactive” and the Potency [3] was “inactive”. For the same compound, the Potency [4] was “inactive”, the Potency [6] was 332 nM (active) and the Potency [9] was 417 nM (active). For the same compound, the Potency [10] was 74.2 nM (active), the Potency [11] was 417 nM (active) and the Potency [12] was 417 nM (active).

In the case of `CC1=C2C[C@H]3[C@@H](CC=C4C[C@@H](O)CC[C@@]43C)[C@@H]2CC[C@]12O[C@@H]1C[C@H](C)CN[C@H]1[C@H]2C`, the activation [1] was 2.39%, the Potency [2] was “inactive” and the Potency [3] was “inactive”. The Potency [4] was “inactive”, the viability [6] was 113% and the Potency [9] was “inactive”. For the same compound, the Potency [10] was “inactive”, the Potency [7] was “inactive” and the Potency [11] was “inactive”. The Potency [8] was “inactive”.
